# Assay results published in the supplement of paper PMC11001985.
# A number with no mark means an inactive call.
# Compound: C#CCNC(=O)CCSSCCC(=O)NCCc1ccc(C=O)c(C=O)c1
# Assay: lysine labeling ratio R10:1 (500 µM / 50 µM probe), SILAC-ABPP in living cells; higher = lower intrinsic lysine reactivity toward the probe, active = 2 or less
# Settings: HeLa; probe concentrations 500 vs 50 µM
# Description: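 Living HeLa cells (SILAC light/heavy) in PBS at room temperature were labeled with 50 µM versus 500 µM of the lysine-reactive, reductant-cleavable probe OPA-S-S-alkyne (SILAC labeling time not stated). Probe-modified peptides were CuAAC-biotinylated, captured on neutravidin and eluted with DTT/IAA, then quantified by LC-MS/MS. R = median peptide ratio per lysine (500/50 µM), combined over 3 forward and 3 reverse SILAC replicates. Ratios are capped at 20; R < 2 = hyper-reactive.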
# Chain of UniProt Q07954 (Q07954 whole entry): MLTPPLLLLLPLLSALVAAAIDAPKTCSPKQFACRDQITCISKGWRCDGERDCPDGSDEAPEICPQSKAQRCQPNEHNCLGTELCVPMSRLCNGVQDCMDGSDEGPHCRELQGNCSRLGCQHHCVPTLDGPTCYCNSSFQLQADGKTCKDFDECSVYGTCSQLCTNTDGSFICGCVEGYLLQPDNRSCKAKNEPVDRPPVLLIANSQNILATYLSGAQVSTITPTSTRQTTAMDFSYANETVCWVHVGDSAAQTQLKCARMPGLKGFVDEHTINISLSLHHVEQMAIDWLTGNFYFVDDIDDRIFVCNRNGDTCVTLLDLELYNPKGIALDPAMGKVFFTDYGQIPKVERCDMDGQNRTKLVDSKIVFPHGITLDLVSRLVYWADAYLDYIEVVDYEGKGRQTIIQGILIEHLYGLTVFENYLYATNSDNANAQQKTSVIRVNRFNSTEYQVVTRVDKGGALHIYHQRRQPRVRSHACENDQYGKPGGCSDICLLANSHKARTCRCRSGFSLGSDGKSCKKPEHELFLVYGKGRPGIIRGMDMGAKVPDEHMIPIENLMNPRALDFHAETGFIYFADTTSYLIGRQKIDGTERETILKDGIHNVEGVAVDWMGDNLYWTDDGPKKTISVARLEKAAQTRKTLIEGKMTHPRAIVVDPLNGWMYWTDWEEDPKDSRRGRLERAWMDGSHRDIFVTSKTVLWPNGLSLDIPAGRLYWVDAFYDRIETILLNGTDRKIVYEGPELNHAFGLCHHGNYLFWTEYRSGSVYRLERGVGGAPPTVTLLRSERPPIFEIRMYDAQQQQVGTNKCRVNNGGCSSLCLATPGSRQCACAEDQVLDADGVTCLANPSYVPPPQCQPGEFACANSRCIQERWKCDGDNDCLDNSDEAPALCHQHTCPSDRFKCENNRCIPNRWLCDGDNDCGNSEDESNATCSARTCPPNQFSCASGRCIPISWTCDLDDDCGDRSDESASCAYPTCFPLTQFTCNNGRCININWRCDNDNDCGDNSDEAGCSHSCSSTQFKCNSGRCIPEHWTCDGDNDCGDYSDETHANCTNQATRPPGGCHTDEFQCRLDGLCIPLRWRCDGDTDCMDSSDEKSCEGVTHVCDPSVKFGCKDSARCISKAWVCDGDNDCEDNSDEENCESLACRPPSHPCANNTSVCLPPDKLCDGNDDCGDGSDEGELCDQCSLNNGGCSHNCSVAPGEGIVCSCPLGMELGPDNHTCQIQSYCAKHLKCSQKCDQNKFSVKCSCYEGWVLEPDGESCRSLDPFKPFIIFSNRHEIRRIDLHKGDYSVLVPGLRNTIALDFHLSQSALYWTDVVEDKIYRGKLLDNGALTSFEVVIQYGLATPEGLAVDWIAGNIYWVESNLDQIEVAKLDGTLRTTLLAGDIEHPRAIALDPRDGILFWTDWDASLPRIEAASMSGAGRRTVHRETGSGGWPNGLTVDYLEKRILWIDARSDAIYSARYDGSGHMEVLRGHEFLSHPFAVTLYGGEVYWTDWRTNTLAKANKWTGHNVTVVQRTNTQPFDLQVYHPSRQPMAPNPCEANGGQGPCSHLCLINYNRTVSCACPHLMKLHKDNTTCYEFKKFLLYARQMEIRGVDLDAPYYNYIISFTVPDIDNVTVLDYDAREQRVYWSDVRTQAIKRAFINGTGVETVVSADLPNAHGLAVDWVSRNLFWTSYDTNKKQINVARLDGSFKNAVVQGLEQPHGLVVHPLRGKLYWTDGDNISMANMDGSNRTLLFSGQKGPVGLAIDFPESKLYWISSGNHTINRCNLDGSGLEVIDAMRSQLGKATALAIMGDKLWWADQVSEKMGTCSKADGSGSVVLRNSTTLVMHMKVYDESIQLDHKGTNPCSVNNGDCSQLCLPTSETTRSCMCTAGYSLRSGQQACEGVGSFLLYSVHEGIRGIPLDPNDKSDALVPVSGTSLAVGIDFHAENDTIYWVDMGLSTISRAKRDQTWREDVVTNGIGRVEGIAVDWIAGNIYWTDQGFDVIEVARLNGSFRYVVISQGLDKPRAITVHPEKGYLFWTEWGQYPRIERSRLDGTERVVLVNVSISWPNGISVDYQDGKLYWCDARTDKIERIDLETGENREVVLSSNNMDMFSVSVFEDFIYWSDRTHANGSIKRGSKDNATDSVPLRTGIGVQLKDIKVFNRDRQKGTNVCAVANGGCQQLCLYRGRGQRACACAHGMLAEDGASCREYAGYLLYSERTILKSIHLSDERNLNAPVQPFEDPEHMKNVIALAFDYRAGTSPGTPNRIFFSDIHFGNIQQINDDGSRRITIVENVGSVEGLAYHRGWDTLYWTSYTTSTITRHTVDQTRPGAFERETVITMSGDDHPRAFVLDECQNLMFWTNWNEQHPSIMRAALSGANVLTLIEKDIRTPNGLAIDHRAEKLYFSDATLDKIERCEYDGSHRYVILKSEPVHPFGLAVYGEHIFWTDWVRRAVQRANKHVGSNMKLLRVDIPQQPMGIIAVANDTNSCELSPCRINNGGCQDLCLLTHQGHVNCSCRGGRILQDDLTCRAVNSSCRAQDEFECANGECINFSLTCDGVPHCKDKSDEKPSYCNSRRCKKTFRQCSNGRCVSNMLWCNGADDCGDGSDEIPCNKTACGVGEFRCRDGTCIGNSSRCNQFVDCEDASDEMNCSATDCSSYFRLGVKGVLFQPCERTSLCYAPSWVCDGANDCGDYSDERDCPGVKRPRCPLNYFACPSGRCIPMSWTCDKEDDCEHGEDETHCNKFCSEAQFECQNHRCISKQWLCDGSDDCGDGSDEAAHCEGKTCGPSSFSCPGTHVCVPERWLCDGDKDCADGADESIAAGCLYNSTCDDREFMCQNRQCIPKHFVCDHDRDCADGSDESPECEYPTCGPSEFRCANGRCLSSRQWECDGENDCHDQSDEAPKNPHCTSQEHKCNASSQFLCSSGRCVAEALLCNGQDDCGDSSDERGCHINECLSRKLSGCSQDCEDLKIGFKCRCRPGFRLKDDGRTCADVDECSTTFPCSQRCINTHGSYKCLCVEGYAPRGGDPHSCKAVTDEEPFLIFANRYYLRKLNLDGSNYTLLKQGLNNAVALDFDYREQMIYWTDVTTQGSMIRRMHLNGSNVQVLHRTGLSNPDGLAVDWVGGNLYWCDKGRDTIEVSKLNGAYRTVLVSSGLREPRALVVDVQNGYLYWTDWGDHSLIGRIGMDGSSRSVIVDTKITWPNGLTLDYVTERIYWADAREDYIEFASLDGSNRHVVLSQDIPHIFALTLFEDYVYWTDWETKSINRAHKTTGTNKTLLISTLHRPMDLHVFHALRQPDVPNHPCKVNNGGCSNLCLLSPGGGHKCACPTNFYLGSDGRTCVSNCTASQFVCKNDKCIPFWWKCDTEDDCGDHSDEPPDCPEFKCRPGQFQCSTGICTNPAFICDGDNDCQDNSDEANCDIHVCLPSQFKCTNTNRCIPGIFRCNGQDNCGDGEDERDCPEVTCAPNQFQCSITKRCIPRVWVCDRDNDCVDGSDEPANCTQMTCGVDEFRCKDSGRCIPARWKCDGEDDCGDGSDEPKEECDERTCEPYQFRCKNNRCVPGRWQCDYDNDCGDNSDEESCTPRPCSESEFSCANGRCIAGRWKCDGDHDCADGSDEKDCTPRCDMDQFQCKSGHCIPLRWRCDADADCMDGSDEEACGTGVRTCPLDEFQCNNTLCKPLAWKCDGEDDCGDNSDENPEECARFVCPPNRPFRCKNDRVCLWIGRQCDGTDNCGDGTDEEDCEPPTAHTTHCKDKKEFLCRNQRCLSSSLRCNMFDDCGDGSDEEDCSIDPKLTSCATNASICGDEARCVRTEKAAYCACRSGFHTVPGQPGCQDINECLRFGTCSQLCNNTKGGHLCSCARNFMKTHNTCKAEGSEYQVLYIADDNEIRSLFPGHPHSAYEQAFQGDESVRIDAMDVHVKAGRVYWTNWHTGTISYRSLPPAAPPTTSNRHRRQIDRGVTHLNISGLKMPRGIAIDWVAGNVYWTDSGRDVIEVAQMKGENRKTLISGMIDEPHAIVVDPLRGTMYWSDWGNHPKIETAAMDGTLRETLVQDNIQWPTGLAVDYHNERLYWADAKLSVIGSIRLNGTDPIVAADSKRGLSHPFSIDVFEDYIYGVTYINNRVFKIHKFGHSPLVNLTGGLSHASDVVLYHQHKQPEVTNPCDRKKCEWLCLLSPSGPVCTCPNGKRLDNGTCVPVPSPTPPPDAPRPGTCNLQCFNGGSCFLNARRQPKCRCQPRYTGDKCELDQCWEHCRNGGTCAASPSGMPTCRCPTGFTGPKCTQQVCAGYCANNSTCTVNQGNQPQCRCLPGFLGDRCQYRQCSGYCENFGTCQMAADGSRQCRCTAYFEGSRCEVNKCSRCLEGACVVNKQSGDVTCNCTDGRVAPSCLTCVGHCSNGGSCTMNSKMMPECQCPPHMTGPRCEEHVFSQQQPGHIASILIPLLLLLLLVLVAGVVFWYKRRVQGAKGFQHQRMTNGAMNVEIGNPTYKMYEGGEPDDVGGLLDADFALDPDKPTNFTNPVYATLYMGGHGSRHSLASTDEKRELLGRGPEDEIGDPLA
# Chain of UniProt Q13740 (Q13740 whole entry): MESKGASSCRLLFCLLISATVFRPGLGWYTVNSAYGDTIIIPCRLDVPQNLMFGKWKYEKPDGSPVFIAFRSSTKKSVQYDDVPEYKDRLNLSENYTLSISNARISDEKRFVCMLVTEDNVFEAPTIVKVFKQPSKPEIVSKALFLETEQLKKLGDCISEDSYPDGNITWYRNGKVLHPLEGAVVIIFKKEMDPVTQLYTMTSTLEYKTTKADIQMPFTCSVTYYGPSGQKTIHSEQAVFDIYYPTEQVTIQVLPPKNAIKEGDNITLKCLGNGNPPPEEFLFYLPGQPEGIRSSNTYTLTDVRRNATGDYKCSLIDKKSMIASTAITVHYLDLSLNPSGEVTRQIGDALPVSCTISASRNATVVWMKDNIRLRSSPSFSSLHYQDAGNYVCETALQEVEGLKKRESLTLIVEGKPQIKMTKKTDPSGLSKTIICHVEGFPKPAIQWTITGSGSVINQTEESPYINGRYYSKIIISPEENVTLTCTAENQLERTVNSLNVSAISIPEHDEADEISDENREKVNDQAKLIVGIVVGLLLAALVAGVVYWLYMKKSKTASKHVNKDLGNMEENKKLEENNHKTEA
row,Target,lysine labeling ratio R10:1
1,UniProt P46781 (lysine site: K139),3
2,UniProt Q15149 (lysine site: K3968),2.71
3,CFL1 (lysine site: K78) (UniProt P23528),1.61 (active)
4,KTN1 (lysine site: K1240) (UniProt Q86UP2),5.6
5,TFRC (lysine site: K673) (UniProt P02786),3
6,ALCAM (lysine site: K60) (UniProt Q13740),2.97
7,SPTAN1 (lysine site: K2187) (UniProt Q13813),5.14
8,SLC25A4 (lysine site: K245) (UniProt P12235),1.72 (active)
9,DSG2 (lysine site: K362) (UniProt Q14126),1.02 (active)
10,AXL (lysine site: K211) (UniProt P30530),2.55
11,DCTN2 (lysine site: K65) (UniProt Q13561),1.14 (active)
12,UniProt O95084 (lysine site: K331),4.02
13,HNRNPL (lysine site: K302) (UniProt P14866),1.66 (active)
14,SRI (lysine site: K146) (UniProt P30626),4.33
15,UniProt P62826 (lysine site: K71),2.74
16,PTPRM (lysine site: K234) (UniProt P28827),1.53 (active)
17,LMO7 (lysine site: K1248) (UniProt Q8WWI1),0.993 (active)
18,ATAD3B (lysine site: K214) (UniProt Q5T9A4),2.61
19,CDH13 (lysine site: K74) (UniProt P55290),5.06
20,RPS19 (lysine site: K122) (UniProt P39019),4.72

row,Target,lysine labeling ratio R10:1
1,LRP1 (lysine site: K2009) (UniProt Q07954),3.1
2,PTPRM (lysine site: K375) (UniProt P28827),5.3
3,SHMT2 (lysine site: K302) (UniProt P34897),2.59
4,LRP1 (lysine site: K458) (UniProt Q07954),2.56
5,UniProt Q32P28 (lysine site: K437),1.13 (active)
6,MYO1C (lysine site: K781) (UniProt O00159),1.34 (active)
7,IGF2R (lysine site: K1862) (UniProt P11717),1.81 (active)
8,DYNC1H1 (lysine site: K4171) (UniProt Q14204),2.12
9,TMED9 (lysine site: K71) (UniProt Q9BVK6),5.82
10,TALDO1 (lysine site: K321) (UniProt P37837),0.79 (active)
11,VPS35 (lysine site: K515) (UniProt Q96QK1),1.25 (active)
12,EIF2S3 (lysine site: K70) (UniProt P41091),3.79
13,UniProt P22413 (lysine site: K503),1.89 (active)
14,TKT (lysine site: K352) (UniProt P29401),6
15,IGF2R (lysine site: K393) (UniProt P11717),3.23
16,UniProt P61088 (lysine site: K82),1.19 (active)
17,FLNA (lysine site: K1375) (UniProt P21333),2.93
18,CD63 (lysine site: K110) (UniProt P08962),5.07
19,CD109 (lysine site: K471) (UniProt Q6YHK3),2.01
20,SERPINH1 (lysine site: K413) (UniProt P50454),4.84
